Data: PubChem BioAssay (Tox21)
Inconclusive results are not listed. More than one record can exist for a structure, and the calls need not agree. The source made the active and inactive calls. Unless noted, calls follow the shape of the dose curve; as a rule, active = well fitted cell-killing curve with a large enough effect in the repeat runs; inconclusive = weak or mixed curves, or effect the other way; inactive = no such curve, though single readings can be large or run the other way.

Target: Peroxisome proliferator-activated receptor delta (Homo sapiens) (UniProt Q03181)
Experiment: qHTS assay to identify small molecule antagonists of the peroxisome proliferator-activated receptor delta (PPARd) signaling pathway (AID 743215; active = well fitted inhibition curve with a large enough effect in the signal ratio in the repeat runs, not every such curve was filed as active; the % refers to the signal ratio;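 also: cells stimulated with agonist L165041 at 300 nM final during compound exposure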)
Settings: HEK293H PPARd-UAS-bla, beta-lactamase FRET ratio, antagonist, 17 h; series mostly up to 62 µM; ratio activity, negative = inhibition: at the top concentration
Method in brief: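 With L165041 present at 300 nM final, compounds were incubated 17 h at 37 C on PPARd UAS-bla HEK293H cells. A FRET-based beta-lactamase substrate was then applied for 2 h at room temperature and fluorescence intensity recorded.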
% is scaled to controls: 0 for no effect and ±100 for the full control effect.

Sequence of Peroxisome proliferator-activated receptor delta (Homo sapiens) (Q03181 whole entry, looked up): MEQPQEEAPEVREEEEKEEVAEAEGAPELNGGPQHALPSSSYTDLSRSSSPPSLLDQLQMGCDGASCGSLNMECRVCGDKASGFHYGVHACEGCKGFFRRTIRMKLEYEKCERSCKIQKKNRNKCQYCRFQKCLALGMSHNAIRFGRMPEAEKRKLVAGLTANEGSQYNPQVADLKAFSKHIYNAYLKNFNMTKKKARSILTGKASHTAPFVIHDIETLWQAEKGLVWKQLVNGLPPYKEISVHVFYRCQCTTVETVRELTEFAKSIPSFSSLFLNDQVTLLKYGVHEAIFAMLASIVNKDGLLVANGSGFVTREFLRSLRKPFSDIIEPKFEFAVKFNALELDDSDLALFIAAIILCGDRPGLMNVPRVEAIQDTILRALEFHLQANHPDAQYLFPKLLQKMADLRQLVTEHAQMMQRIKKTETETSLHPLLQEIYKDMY

SMILES	ratio activity, negative = inhibition
O=S1(=O)OC(c2cc(Br)c(O)c(Br)c2)(c2cc(Br)c(O)c(Br)c2)c2ccccc21	7.16% (inactive)
C[C@H]1CNCCc2ccc(Cl)cc21	-1.98% (inactive)
Cc1cc(=O)[nH]o1	9.59% [at 80.4 µM] (inactive)
Nc1nc(=S)[nH][nH]1	-7.2% (inactive)
CC(C)=CCOc1c2occc2cc2ccc(=O)oc12	3.09% (inactive)
c1ccc(CN2CCNCC2)cc1	7.98% [at 226 µM] (inactive)
O=C(CBr)OCc1ccccc1	1.69% (inactive)
Clc1cccc2ccccc12	10.9% (inactive)
O=C(CBr)c1ccccc1	-13% [at 80.4 µM] (inactive)
CCCCN(N=O)C(=N)N[N+](=O)[O-]	11.2% [at 80.4 µM] (inactive)
CCCCCCCCCCOC(=O)c1ccccc1C(=O)OCCCCCCCCCC	8.7% (inactive)

Target: Bile acid receptor (Homo sapiens) (UniProt Q96RI1)
Experiment: qHTS assay to identify small molecule antagonists of the farnesoid-X-receptor (FXR) signaling pathway (AID 743217; active = well fitted inhibition curve with a large enough effect in the signal ratio in the repeat runs, not every such curve was filed as active; the % refers to the signal ratio)
Settings: HEK293T FXR-UAS-bla, beta-lactamase ratio, CDCA-stimulated, 16 h; series mostly up to 62.6 µM; activity change, negative = inhibition: at the top concentration
Method in brief: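 In this cell-based antagonist screen, inhibition of CDCA-driven (50 uM final) UAS-beta-lactamase expression in HEK 293T cells was measured by FRET fluorescence following 16 h compound exposure at 37 °C.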

Sequence of Bile acid receptor (Homo sapiens) (Q96RI1 whole entry, looked up): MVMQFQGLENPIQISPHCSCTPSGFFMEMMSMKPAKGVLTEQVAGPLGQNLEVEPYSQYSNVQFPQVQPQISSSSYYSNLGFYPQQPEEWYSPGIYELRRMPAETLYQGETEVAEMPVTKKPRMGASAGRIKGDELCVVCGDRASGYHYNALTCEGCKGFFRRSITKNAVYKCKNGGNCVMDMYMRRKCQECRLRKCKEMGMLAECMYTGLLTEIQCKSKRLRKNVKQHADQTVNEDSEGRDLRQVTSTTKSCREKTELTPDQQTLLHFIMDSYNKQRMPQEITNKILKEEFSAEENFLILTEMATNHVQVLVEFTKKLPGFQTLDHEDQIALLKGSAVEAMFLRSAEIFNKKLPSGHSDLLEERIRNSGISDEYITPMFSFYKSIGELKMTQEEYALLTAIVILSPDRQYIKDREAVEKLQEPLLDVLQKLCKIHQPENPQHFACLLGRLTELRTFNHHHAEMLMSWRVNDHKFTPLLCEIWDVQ

SMILES	activity change, negative = inhibition
O=S1(=O)OC(c2cc(Br)c(O)c(Br)c2)(c2cc(Br)c(O)c(Br)c2)c2ccccc21	3.07% (inactive)
C[C@H]1CNCCc2ccc(Cl)cc21	-10.7% (inactive)
O=C(O)C(F)(F)C(F)(F)C(F)(F)C(F)(F)C(F)(F)C(F)(F)C(F)(F)C(F)(F)C(F)(F)C(F)(F)F	-0.442% (inactive)
CC(C)=CCOc1c2occc2cc2ccc(=O)oc12	-3.35% (inactive)
O=C(O)C1(c2ccc3c(c2)OC[C@H](Cc2ccc(-c4ccccc4)cc2)[C@H]3O)CCCC1	-4.5% (inactive)
COc1nn(C(=O)NS(=O)(=O)c2ccccc2OC(F)(F)F)c(=O)n1C	12.7% (inactive)
O=C(CBr)OCc1ccccc1	8.72% (inactive)
C=CCC1([C@H](C)CCC)C(=O)NC(=O)NC1=O	-26.4% [at 81.1 µM] (inactive)
COP(=S)(OC)Oc1cc(Cl)c(I)cc1Cl	-18.4% (inactive)
O=C(CBr)c1ccccc1	9.15% [at 81.1 µM] (inactive)
CC1(C)CCC(Cc2ccc(Cl)cc2)C1(O)Cn1cncn1 (configuration not stated)	-26.6% (inactive)
O=NN1CCCCCC1	12.5% (inactive)
C=CC(=O)OC	2.66% [at 81.1 µM] (inactive)
CCCCCCCCCCOC(=O)c1ccccc1C(=O)OCCCCCCCCCC	-5.65% (inactive)
C=CCN1CC[C@]23c4c5ccc(O)c4O[C@H]2C(=O)CC[C@@]3(O)[C@H]1C5	7.99% (inactive)

System: not listed separately
Experiment: qHTS assay to identify small molecule agonists of the farnesoid-X-receptor (FXR) signaling pathway - cell viability counter screen (AID 743218); also: nearly all actives have a fitted effect of over 45% in size; also: potency is read from the fitted curve at half-maximal effect
Settings: FXR-bla HEK293T viability, CellTiter-Glo luminescence, 16 h; series mostly up to 62.6 µM; viability change, negative = cytotoxic: at the top concentration
Method in brief: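 After 16 h at 37 C with test compounds, FXR-bla HEK 293T cells were given LiveBLAzer B/G substrate for 2 h at RT and then CellTiter-Glo; luminescence was taken after 30 min.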

SMILES	viability change, negative = cytotoxic	Potency
C[C@H]1CNCCc2ccc(Cl)cc21	-20.3% (inactive)	–
CCOC(=O)[C@]1(c2ccccc2)Oc2ccccc2[C@@H]1N	-6.76% (inactive)	–
O=C(O)C(F)(F)C(F)(F)C(F)(F)C(F)(F)C(F)(F)C(F)(F)C(F)(F)C(F)(F)C(F)(F)C(F)(F)F	-1.12% (inactive)	–
Nc1nc(=S)[nH][nH]1	-3.69% (inactive)	–
CC(C)=CCOc1c2occc2cc2ccc(=O)oc12	11.1% (inactive)	–
COc1cc(Cl)c(OC)cc1Cl	12.7% (inactive)	–
CC1(C)[C@H](C=C(Cl)Cl)[C@@H]1C(=O)O[C@@H](C#N)c1cccc(Oc2ccccc2)c1	0.5% (inactive)	–
COC(=O)C(C)N(C(=O)Cc1ccccc1)c1c(C)cccc1C (configuration not stated)	-24% (inactive)	–
CC[C@H]1C[C@H]2[C@@H]3CCC4=CC(=O)CC[C@@H]4[C@H]3CC[C@]2(C)[C@H]1O	14.9% (inactive)	–
c1ccc(CN2CCNCC2)cc1	17.5% [at 232 µM] (inactive)	–
CC(C)N(CCC(C(N)=O)(c1ccccc1)c1ccccn1)C(C)C (configuration not stated)	0.95% (inactive)	–
O=C(CBr)OCc1ccccc1	-13.1% (inactive)	–
CN1C(=O)C(O)N=C(c2ccccc2)c2cc(Cl)ccc21 (configuration not stated)	3.08% [at 81.1 µM] (inactive)	–
CCCCC(CC)COP(=O)(Oc1ccccc1)Oc1ccccc1 (configuration not stated)	-21.9% (inactive)	–
[CH3][Sn]([CH3])([Cl])[Cl]	–	55.9 µM (active) and inactive
Clc1cccc2ccccc12	2.15% (inactive)	–
CO/C=C(/C(=O)OC)c1ccccc1COc1cccc(C(F)(F)F)n1	-0.538% (inactive)	–
O=C(CBr)c1ccccc1	4.38% [at 81.1 µM] (inactive)	–
CC1(C)CCC(Cc2ccc(Cl)cc2)C1(O)Cn1cncn1 (configuration not stated)	-3.63% (inactive)	–
O=NN1CCCCCC1	7.83% (inactive)	–
CCCCN(N=O)C(=N)N[N+](=O)[O-]	-7.92% [at 81.1 µM] (inactive)	–
CC(C)(C)c1cc([N+](=O)[O-])cc([N+](=O)[O-])c1O	-42.6% (inactive)	–
C=CC(=O)OC	14.9% [at 81.1 µM] (inactive)	–
C=CCN1CC[C@]23c4c5ccc(O)c4O[C@H]2C(=O)CC[C@@]3(O)[C@H]1C5	0.0307% (inactive)	–

Target: Bile acid receptor (Homo sapiens) (UniProt Q96RI1)
Experiment: qHTS assay to identify small molecule agonists of the farnesoid-X-receptor (FXR) signaling pathway (AID 743220; active = well fitted activation curve with a large enough effect in the signal ratio in the repeat runs, not every such curve was filed as active; the % refers to the signal ratio)
Settings: HEK293T FXR-UAS-bla, beta-lactamase FRET ratio, 16 h; series mostly up to 62.6 µM; activation: at the top concentration
Method in brief: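 Beta-lactamase reporter under UAS control in GeneBLAzer FXR HEK 293T cells (5000/well) measured with LiveBLAzer FRET substrate after 2 h at room temperature. Compound exposure lasted 16 h at 37C.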

SMILES	activation	outcome
O=S1(=O)OC(c2cc(Br)c(O)c(Br)c2)(c2cc(Br)c(O)c(Br)c2)c2ccccc21	1.27% (inactive)	–
C[C@H]1CNCCc2ccc(Cl)cc21	1.91% (inactive)	–
O=C(O)C(F)(F)C(F)(F)C(F)(F)C(F)(F)C(F)(F)C(F)(F)C(F)(F)C(F)(F)C(F)(F)C(F)(F)F	0.201% (inactive)	–
CC(C)=CCOc1c2occc2cc2ccc(=O)oc12	2.29% (inactive)	–
COc1nn(C(=O)NS(=O)(=O)c2ccccc2OC(F)(F)F)c(=O)n1C	-0.216% (inactive)	–
O=C(CBr)OCc1ccccc1	3.32% (inactive)	–
C=CCC1([C@H](C)CCC)C(=O)NC(=O)NC1=O	-0.364% [at 81.1 µM] (inactive)	–
CCCCC(CC)COP(=O)(Oc1ccccc1)Oc1ccccc1 (configuration not stated)	-0.853% (inactive)	–
COP(=S)(OC)Oc1cc(Cl)c(I)cc1Cl	4.13% (inactive)	–
C(=NC1CCCCC1)=NC1CCCCC1	–	inactive
CO/C=C(/C(=O)OC)c1ccccc1COc1cccc(C(F)(F)F)n1	0.336% (inactive)	–
O=C(CBr)c1ccccc1	-1.09% [at 81.1 µM] (inactive)	–
CC1(C)CCC(Cc2ccc(Cl)cc2)C1(O)Cn1cncn1 (configuration not stated)	-1.15% (inactive)	–
O=NN1CCCCCC1	1.24% (inactive)	–
C=CC(=O)OC	-0.626% [at 81.1 µM] (inactive)	–
CCCCCCCCCCOC(=O)c1ccccc1C(=O)OCCCCCCCCCC	0.569% (inactive)	–
C=CCN1CC[C@]23c4c5ccc(O)c4O[C@H]2C(=O)CC[C@@]3(O)[C@H]1C5	-0.0246% (inactive)	–
